Source: PubChem BioAssay (NCATS)
“And” between values parts separate entries of the source, which are not always exact repeats. Equal entries are not always repeated. Values without a mark were called inactive. Records with an inconclusive call do not appear. A call without a number means that no potency is given here. The source made the active and inactive calls. Unless noted, calls follow the shape of the dose curve; as a rule, active = well fitted curve in the direction sought with a large enough effect; inconclusive = small, poorly fitted or top-dose-only effect, or another doubt; inactive = no such curve, though single readings can be large; an effect the other way counts as inactive or inconclusive.

Experiments:
[1] = Cell Viability - Renal Proximal Tubule (AID 545);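 also: cells exposed to compound for 40 hours; nearly all actives have a fitted effect of over 40% in size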
How it was run: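 Cytotoxicity is scored as a concentration-dependent drop in cellular ATP in primary rat renal proximal tubule cells exposed for 40 hr. AC50 derives from Hill modelling.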

[2] = Cellular Toxicity (caspase-3) Jurkat (AID 655); conditions: Jurkat caspase-3 activation, luminescence; caspase-3 activation: at 92.2 µM (top of the series), DMSO = 0%, tamoxifen = 100%;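 also: cells exposed to compound for 16 h at 37 °C before reading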
How it was run: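 Caspase 3/7 activation is scored as increased luminescence in Jurkat cells cultured with compound for 16 hours in complete medium. AC50 values come from Hill fits of qHTS concentration-response data normalized to DMSO and 100 uM tamoxifen controls.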

[3] = Cellular Toxicity (caspase-3) Hek293 (AID 664); conditions: HEK293 caspase-3 activation, DMSO = 0%, 100 µM tamoxifen = 100%; at 92.2 µM (top of the series);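 also: cells exposed to compound for 16 h at 37 °C before readout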
How it was run: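 Concentration-response qHTS: caspase 3/7 activation measured by luminescent aminoluciferin substrate cleavage after 16 h compound exposure of Hek 293 cells. AC50 from Hill equation, with DMSO as basal and 100 uM tamoxifen as 100%.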

[4] = Cell Viability - LYMP1-003 - Assay at 40 hr (AID 964); also: nearly all actives have a fitted effect of over 60% in size
How it was run: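 Viability is taken as cellular ATP, read by CellTiter-Glo luminescence after 40 h of compound exposure at 37 C. Cells: human lymphoblastoid line LYMP1-003 at 2500/well; AC50 values derived by Hill-equation fitting of concentration-response data.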

[5] = Cell Viability - LYMP2-003 (AID 965);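 also: cells exposed to compounds for 24 h before reading; nearly all actives have a fitted effect of over 50% in size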
How it was run: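 Acute cytotoxicity is scored as a concentration-dependent drop in intracellular ATP, measured by luciferase luminescence in human lymphoblastoid cells treated for 24 hours at 37 C. AC50 values derive from Hill-equation modelling.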

[6] = Cell Viability - LYMP2-009 (AID 968); also: nearly all actives have a fitted effect of over 55% in size
[7] = Cell Viability - LYMP2-017 (AID 972); also: nearly all actives have a fitted effect of over 55% in size
How it was run: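 CellTiter-Glo luminescence (cellular ATP, 30 min RT) measured cytotoxicity after 24 hr compound treatment at 37 C. Cells were a human lymphoblastoid line, LYMP2-017, plated at 2500/well and incubated 5 hr first; concentration-response fitted with Hill equation for AC50.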

[8] = Cell Viability - LYMP2-019 (AID 973); also: nearly all actives have a fitted effect of over 55% in size
How it was run: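 AC50 values come from Hill-equation fits of luminescent intracellular ATP (CellTiter-Glo, 30 min, room temperature) following 24 h compound exposure at 37 C. Cells: LYMP2-019 lymphoblastoid line, 2500 per well, in complete culture medium.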

[9] = Cell Viability - LYMP2-021 (AID 974); also: nearly all actives have a fitted effect of over 55% in size
How it was run: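 AC50 values come from Hill-equation fits to CellTiter-Glo luminescence (ATP content), read after 24 hour compound exposure at 37 C of 2500 LYMP2-021 lymphoblastoid cells/well; tetraoctylammonium bromide as positive control.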

[10] = Cell Viability - LYMP2-002 (AID 977)
How it was run: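 In this qHTS viability screen, 2500 human lymphoblastoid cells per well receive compound for 24 hr at 37 C, and luciferase-based ATP luminescence gives the viability signal. Tetraoctylammonium bromide serves as positive control.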

[11] = Cell Viability - LYMP2-010 (AID 981); also: nearly all actives have a fitted effect of over 55% in size
How it was run: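 CellTiter-Glo ATP luminescence measured cytotoxicity after 24 h compound exposure at 37 C. LYMP2-010 cells were seeded at 2500/well, with tetraoctylammonium bromide as control; concentration-response curves gave AC50 values by the Hill equation.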

[12] = Cell Viability - LYMP2-014 (AID 983); also: nearly all actives have a fitted effect of over 50% in size
How it was run: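 Intracellular ATP loss, read by luciferase luminescence, measures acute cytotoxicity after 24 h compound exposure of lymphoblastoid LYMP2-014 cells (2500/well, 37 C). Concentration-response data fitted to the Hill equation for AC50.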

[13] = Cell Viability - LYMP2-020 (AID 986); also: nearly all actives have a fitted effect of over 55% in size
How it was run: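 Cytotoxicity in qHTS format: luminescent ATP readout from CellTiter-Glo after 24 h compound exposure at 37 C in complete medium. LYMP2-020 lymphoblastoid cells were seeded at 2500/well; concentration-response data fitted to the Hill equation for AC50.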

[14] = Cell Viability - LYMP2-022 (AID 987); also: nearly all actives have a fitted effect of over 55% in size
How it was run: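 Cytotoxicity read as decreased cellular ATP (CellTiter-Glo luminescence, 30 min room temperature) after 24 hours compound exposure of 2500 lymphoblastoid LYMP2-022 cells/well at 37 C. Concentration-response data fitted with standard Hill equation for AC50.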

[15] = target: Voltage-gated inwardly rectifying potassium channel KCNH2 (Homo sapiens) (UniProt Q12809); experiment: qHTS Assay for Small Molecule Inhibitors of the Human hERG Channel Activity (AID 588834);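 also: lower thallium flux fluorescence means stronger hERG block; nearly all actives have a fitted effect of over 50% in size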; also: potency is read from the fitted curve at half-maximal effect
How it was run: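 Cells were infected with hERG-BacMam virus for 4 hrs at room temperature, grown overnight, then seeded at 2000/well. After dye loading and roughly 10 min compound treatment, thallium influx was triggered and fluorescence recorded.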

[16] = qHTS assay for small molecule activators of the human pregnane X receptor (PXR) signaling pathway (AID 720659; call rule not given here)
[17] = target: Mitogen-activated protein kinase 10 (Mus musculus) (UniProt Q61831); experiment: JNK3 AlphaScreen Assay (AID 530; active = well fitted curve in either direction with a large enough effect, not every such curve was filed as active;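 also: kinase came from lysate of stimulated human HepG2 cells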; also: potency is read from the fitted curve at half-maximal effect)
How it was run: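 Phosphorylation of biotinylated GST-cJun(1-79) at Ser73 is measured by AlphaScreen proximity luminescence. Enzyme is JNK3 in HepG2 lysates activated with interleukin-1beta and tumor necrosis factor alpha; ATP is 10 uM final.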

[18] = Cell Viability - LYMP2-011 (AID 969); also: nearly all actives have a fitted effect of over 60% in size
How it was run: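 Cytotoxicity qHTS with ATP content as read-out: lymphoblastoid cells (2500/well) exposed to compound for 24 h at 37 C, then luciferase luminescence measured. Concentration-response data fitted with the standard Hill equation to give AC50.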

[19] = Cell Viability - LYMP2-006 (AID 978); also: nearly all actives have a fitted effect of over 60% in size
How it was run: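 Concentration-dependent loss of intracellular ATP in a human lymphoblastoid line after 24 hr treatment at 37 C was measured by CellTiter-Glo luminescence, with AC50 values obtained from standard Hill-equation modelling.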

[20] = qHTS assay for small molecule activators of the nuclear factor-kappa B (NF-kB) signaling pathway (AID 651749; active = well fitted activation curve with a large enough effect in the signal ratio; the % refers to the signal ratio); conditions: NF-kB-bla ME-180 cells, beta-lactamase FRET ratio, 16 h; active compounds read high
How it was run: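 Human ME-180 cervical cells with an NF-kB-bla construct; compounds added via 23 nL pin transfer, DMSO as vehicle; incubation 16 hr. Reporter activity measured by FRET disruption.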

Sequence of Voltage-gated inwardly rectifying potassium channel KCNH2 (Homo sapiens) (Q12809 whole entry, looked up): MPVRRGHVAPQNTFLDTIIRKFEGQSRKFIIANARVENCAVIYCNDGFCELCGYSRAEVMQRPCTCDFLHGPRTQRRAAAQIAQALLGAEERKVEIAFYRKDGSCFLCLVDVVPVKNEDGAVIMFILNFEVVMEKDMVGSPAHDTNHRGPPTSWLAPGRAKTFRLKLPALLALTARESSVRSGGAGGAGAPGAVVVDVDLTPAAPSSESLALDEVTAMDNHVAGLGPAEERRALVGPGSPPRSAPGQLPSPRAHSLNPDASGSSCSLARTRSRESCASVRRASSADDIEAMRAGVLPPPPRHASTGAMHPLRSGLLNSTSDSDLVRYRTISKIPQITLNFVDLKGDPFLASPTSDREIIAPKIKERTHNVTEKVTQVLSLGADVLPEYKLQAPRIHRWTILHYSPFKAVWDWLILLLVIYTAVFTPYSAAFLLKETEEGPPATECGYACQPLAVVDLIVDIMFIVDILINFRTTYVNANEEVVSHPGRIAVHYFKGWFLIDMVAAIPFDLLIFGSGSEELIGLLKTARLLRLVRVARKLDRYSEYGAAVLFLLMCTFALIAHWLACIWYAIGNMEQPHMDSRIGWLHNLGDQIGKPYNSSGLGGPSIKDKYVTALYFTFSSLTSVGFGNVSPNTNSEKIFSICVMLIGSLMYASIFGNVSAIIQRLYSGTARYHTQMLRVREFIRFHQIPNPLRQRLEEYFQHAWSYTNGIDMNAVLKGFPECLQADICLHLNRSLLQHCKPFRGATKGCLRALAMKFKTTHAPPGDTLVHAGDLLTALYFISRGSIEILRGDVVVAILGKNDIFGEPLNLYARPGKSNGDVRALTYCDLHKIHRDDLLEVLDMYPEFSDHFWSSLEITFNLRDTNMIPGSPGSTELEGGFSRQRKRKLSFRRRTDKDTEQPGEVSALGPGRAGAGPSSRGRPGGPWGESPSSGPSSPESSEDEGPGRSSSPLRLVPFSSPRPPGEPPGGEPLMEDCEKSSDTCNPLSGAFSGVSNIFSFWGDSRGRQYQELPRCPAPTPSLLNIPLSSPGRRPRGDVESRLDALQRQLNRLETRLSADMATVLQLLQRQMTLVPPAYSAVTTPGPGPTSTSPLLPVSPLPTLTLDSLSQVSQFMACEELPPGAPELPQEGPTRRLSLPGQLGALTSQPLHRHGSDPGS

Structure (SMILES)	outcome [1]	caspase-3 activation [2] [%]	caspase-3 activation [3] [%]	Potency [4]	Potency [5]	Potency [6]	Potency [7]	Potency [8]	Potency [9]	Potency [10]	Potency [11]	Potency [12]	Potency [13]	Potency [14]	Potency [15]	outcome [16]	Potency [17]	Potency [18]	Potency [19]	activation [20]
Nc1ccc(-c2ccc(N)cc2)cc1	inactive	0.684	0.43	inactive	inactive	inactive	inactive	inactive	inactive	inactive	inactive	inactive	inactive	inactive	inactive	inactive	–	–	–	–
CN(C)N=O	inactive	0.809	5.49	inactive	–	inactive	inactive	–	inactive	inactive	–	–	inactive	inactive	inactive	inactive	inactive	inactive	inactive	-0.838%
O=c1ccc(=O)[nH][nH]1	inactive	1.49	-1	inactive	–	inactive	inactive	inactive	–	–	inactive	inactive	–	–	inactive	inactive	–	inactive	inactive	-0.7% and 1.42%
Clc1cc(Cl)c(Cl)c(Cl)c1	–	–	-0.644	inactive	inactive	inactive	inactive	inactive	inactive	inactive	inactive	–	inactive	inactive	inactive	inactive	inactive	inactive	–	-0.964%
c1ccc2c(c1)CCNC2	inactive	0.933	–	inactive	–	–	inactive	inactive	inactive	–	inactive	inactive	inactive	inactive	inactive	inactive	inactive	inactive	–	0.526%
CC(C)(C)c1ccccc1O	inactive	-1.03	-1.2	inactive	inactive	–	inactive	inactive	inactive	inactive	–	–	inactive	–	inactive	inactive	inactive	inactive	–	-0.0104% and -1.11%
CN(C)C(=O)Nc1cccc(C(F)(F)F)c1	–	2.52	–	inactive	inactive	inactive	inactive	inactive	inactive	–	–	inactive	inactive	inactive	inactive	inactive	inactive	inactive	inactive	0.0409% and 1.96%
O=C(Cc1ccccc1)OCc1ccccc1	inactive	3.55	2.6	inactive	inactive	inactive	inactive	inactive	–	–	–	inactive	inactive	inactive	inactive	inactive	–	inactive	inactive	–
ClC(Br)Br	inactive	0.0387	-0.91	inactive	inactive	inactive	–	inactive	inactive	inactive	inactive	inactive	–	inactive	inactive	inactive	inactive	–	inactive	1.19%
c1ccc(NNc2ccccc2)cc1	inactive	0.504	-0.473	inactive	inactive	–	–	–	–	inactive	inactive	inactive	inactive	inactive	–	inactive	inactive	inactive	inactive	0.182% and 3.71%
O=C(O)CCl	inactive	-0.292	-1.43	–	inactive	inactive	inactive	inactive	inactive	inactive	inactive	inactive	–	inactive	inactive	inactive	inactive	–	inactive	–
Cc1ccc2c(c1N)C(=O)c1ccccc1C2=O	inactive	-9.07	-8.32	inactive	inactive	inactive	inactive	inactive	inactive	inactive	inactive	inactive	inactive	inactive	–	–	3.98 µM (active)	inactive	inactive	0.359% and 2.04%
O=NN1CCCCC1	inactive	1.18	-0.0969	–	inactive	inactive	inactive	inactive	inactive	inactive	inactive	inactive	inactive	inactive	inactive	inactive	inactive	inactive	inactive	-0.849%
C/C=C/C=O	–	0.559	-1.23	inactive	inactive	inactive	inactive	–	inactive	inactive	inactive	inactive	inactive	inactive	inactive	inactive	inactive	–	–	0.438%
CC(C)Br	–	–	-2.59	–	inactive	inactive	–	inactive	inactive	–	inactive	inactive	–	inactive	inactive	inactive	–	–	inactive	–
CC(C)(OOC(C)(C)c1ccccc1)c1ccccc1	inactive	-0.0747	4.99	inactive	inactive	inactive	inactive	–	inactive	inactive	–	inactive	inactive	inactive	–	–	–	inactive	inactive	0.182% and -0.836%

Structure (SMILES)	outcome [1]	caspase-3 activation [2] [%]	caspase-3 activation [3] [%]	Potency [4]	Potency [5]	Potency [6]	Potency [7]	Potency [8]	Potency [9]	Potency [10]	Potency [11]	Potency [12]	Potency [13]	Potency [14]	Potency [15]	outcome [16]	Potency [17]	Potency [18]	Potency [19]	activation [20]
C=CCO	inactive	2.82	0.437	inactive	inactive	–	inactive	inactive	inactive	inactive	inactive	inactive	inactive	–	inactive	inactive	inactive	inactive	inactive	0.305%
CCCCC(=O)Cl	inactive	1.28	–	inactive	inactive	inactive	inactive	inactive	inactive	inactive	inactive	inactive	inactive	inactive	inactive	inactive	inactive	–	inactive	-1.31%
CCOC(=O)C1OC1(C)c1ccccc1 (stereo unspecified)	inactive	–	–	–	inactive	inactive	inactive	inactive	inactive	–	–	inactive	inactive	inactive	inactive	–	inactive	inactive	inactive	–
BrCC(Br)C1CCC(Br)C(Br)C1 (stereo unspecified)	inactive	3.33	6.64	inactive	inactive	inactive	inactive	–	inactive	inactive	inactive	inactive	inactive	inactive	22.4 µM (active)	–	–	inactive	–	-1.21%
ClCCOCCCl	–	-0.264	-1.83	–	inactive	–	–	inactive	–	–	inactive	inactive	inactive	inactive	inactive	inactive	inactive	inactive	–	-0.467%
Oc1ccc(Cl)c(Cl)c1Cl	inactive	0.688	1.72	inactive	inactive	inactive	–	inactive	inactive	–	–	inactive	inactive	–	inactive	inactive	–	inactive	inactive	-0.348%
Cc1ccc(N)cc1C	inactive	0.158	–	inactive	inactive	inactive	inactive	inactive	inactive	inactive	inactive	inactive	inactive	inactive	inactive	inactive	inactive	inactive	inactive	0.0731%
CC12CC1(C)C(=O)N(c1cc(Cl)cc(Cl)c1)C2=O (stereo unspecified)	inactive	-1.16	1.47	inactive	inactive	inactive	inactive	inactive	–	–	–	inactive	inactive	inactive	inactive	–	inactive	inactive	inactive	-0.629% and -1.26%
CCCCNC(=O)n1c(NC(=O)OC)nc2ccccc21	–	7.08	-2.55	–	inactive	inactive	inactive	inactive	inactive	inactive	–	inactive	–	–	inactive	inactive	inactive	inactive	inactive	-0.565% and 0.0154%
CCCCC#N	inactive	0.125	-1.9	inactive	–	inactive	inactive	inactive	inactive	inactive	inactive	–	inactive	inactive	inactive	inactive	inactive	–	inactive	–
c1ccc(C2CO2)cc1 (stereo unspecified)	–	–	-0.153	inactive	inactive	inactive	inactive	inactive	inactive	–	inactive	inactive	inactive	inactive	inactive	inactive	inactive	inactive	inactive	–
COc1ccc(C=O)cc1	inactive	-0.692	1.65	inactive	–	inactive	inactive	inactive	inactive	–	inactive	inactive	inactive	–	inactive	inactive	inactive	inactive	inactive	-0.721%
CC(C)CON=O	–	-1.62	0.719	inactive	inactive	inactive	inactive	–	inactive	inactive	inactive	inactive	inactive	inactive	inactive	inactive	inactive	inactive	inactive	–
Cc1coc2c1CCC(C)C2 (stereo unspecified)	–	0.203	0.975	–	inactive	inactive	inactive	–	inactive	inactive	inactive	inactive	–	inactive	inactive	–	inactive	inactive	inactive	-0.0074%
ClCC(Br)CBr (stereo unspecified)	inactive	0.662	0.439	inactive	inactive	inactive	inactive	–	inactive	inactive	inactive	inactive	inactive	inactive	–	inactive	inactive	inactive	inactive	-0.578%
O=[N+]([O-])CCO	inactive	-0.445	0.0344	–	inactive	–	inactive	inactive	inactive	inactive	inactive	–	inactive	inactive	inactive	inactive	–	–	–	-0.859%
